Bioassay records (PubChem BioAssay)
The full list was thinned out, with hits kept by preference.
Methyltransferases: Primary Screen for Target Class Profiling of Small Molecule Inhibitors of Methyltransferases | purified enzyme, MTase-Glo SAH luminescence; active compounds read low | calls only at 40 µM | 3.9% of 25,000 active; call rule not given here
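Each enzyme was reacted with SAM and its substrate, with compounds tested once at 40 uM; SAH formed was read by MTase-Glo luminescence.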
Numbers without * were called inactive; i = inactive; + = active, no number; ! = not active in a repeat. % is set by controls: 0 for no effect and ±100 for the full control effect.

SMILES | Methyltransferases
COc1ccc(CNC(=O)c2cc3n(n2)CC(C)(C(=O)NC2CCCCCC2)N(C)C3=O)c(OC)c1 (configuration not stated) | i
CCCn1c(=O)c2ccccc2n2c(SCc3cc(C)ccc3C)nnc12 | i
CCCn1c(=O)c2cc(F)ccc2n2c(SCC(=O)Nc3cc(Cl)ccc3OC)nnc12 | i
CCC(C)NC(=O)c1ccc2c(=O)n(C)c3nn(Cc4ccccc4Cl)c(=O)n3c2c1 (configuration not stated) | i
COc1cc(C(=O)OC[C@H]2O[C@@H](OC(C)(C)C(=O)O)[C@H](O)[C@@H](O)[C@@H]2O)cc(OC)c1O | i
COc1nccc(N2CCC(CC(=O)N3CCN(C(C)=O)CC3)CC2)n1 | i
COc1ccccc1C(=O)N(Cc1ccccc1)S(=O)(=O)c1ccc2c(c1)n(C)c(=O)n2C | i
C[C@@H](Oc1cc(-c2cnn(C3CCNCC3)c2)cnc1N)c1c(Cl)ccc(F)c1Cl | +!
CC(C)CCn1c(=O)c2ccc(C(=O)NC3CCCCC3)cc2n2c(=O)n(CC(N)=O)nc12 | i
COC(=O)C1=CO[C@@H](O[C@@H]2O[C@H](CO)[C@@H](O)[C@H](O)[C@H]2O)[C@@H]2[C@@H](C(=O)OC)[C@@H](O)C(O)[C@H]12 (some centres not stated) | i
COc1ccc(-c2cc3n(n2)CC(C)(C(=O)NCc2ccccc2)N(c2ccc(C(C)C)cc2)C3=O)cc1 (configuration not stated) | i
C=C(C)C(=O)O[C@H]1C[C@@](C)(O)C(=O)CC(O)/C(C)=C\[C@H]2OC(=O)C(=C)[C@H]12 (some centres not stated) | i
Cn1c(=O)n(C)c2cc(S(=O)(=O)Nc3cccc(F)c3)ccc21 | i
C=Cc1cc(O)cc2nc(-c3ccc(O)c(F)c3)oc12 | +
O=C(CCc1nnc2n(CCc3ccccc3)c(=O)c3ccccc3n12)NCc1ccc2c(c1)OCO2 | i
CN1C(=O)[C@H]2CN(Cc3cn[nH]c3-c3ccc(F)cc3)C[C@H]2C1=O | i
Cc1ccc(CN2C(=O)c3ccc(-c4ccccc4)n3CC2(C)C(=O)NC2CCCCCC2)cc1 (configuration not stated) | i
C=C1C(=O)OC2/C=C(\C)CC/C=C(\C(=O)O)CC/C=C(\C)CCC12 (configuration not stated) | i
C=C1C(=O)O[C@@H]2[C@H]1[C@H](O)C[C@]1(C)[C@@H](O)CC=C(C)[C@@H]21 | i
CCc1cc2c(cc3n2CC(C)(C(=O)NC2CCC(C)CC2)N(c2cc(C)ccc2C)C3=O)s1 (configuration not stated) | i
COC[C@H]1C[C@@H](NC(=O)Nc2cccnc2)[C@H](O)[C@@H]1O | i
CCc1cc2c(cc3n2CC(C)(C(=O)NC2CCCCCC2)N(Cc2ccc(C)cc2)C3=O)s1 (configuration not stated) | i
CC(=O)OC/C=C(\C)C(CC1C(C)=C(OC(C)=O)C(=O)C2C(C)(C)C(O)CCC12C)OC(C)=O (configuration not stated) | +
CS(=O)(=O)c1cccc(CNc2nc(Nc3ccc4c(c3)CCC(=O)N4)ncc2C(F)(F)F)c1 | +
COc1cc(OC)c(NS(=O)(=O)c2ccc3c(c2)n(C)c(=O)n3C)cc1Cl | i
SMILES | Methyltransferases
Cc1ccc(C)c(S(=O)(=O)c2nnn3c2nc(N2CCCC2)c2ccccc23)c1 | i
O=C(O[C@@H]1O[C@H](CO)[C@@H](O)[C@H](O)[C@H]1O)c1c(O)cc(O)cc1/C=C/c1ccccc1 | +
CCc1ccc(C2c3cccn3-c3sc4c(c3CN2C(=O)Nc2cccc(OC)c2)CCCC4)cc1 (configuration not stated) | i
O=c1c(O)c(-c2ccc(O)c(O)c2)oc2cc(O)cc(O)c12 | +!
COCC(=O)N1CCN(c2nc3ncccc3o2)CC1 | i
Cc1ccc(-c2nnn3c2nc(NCCc2c[nH]c4ccccc24)c2ccccc23)cc1 | i
COc1cc(Nc2nc3c(s2)CCCC3c2ccccc2)ccc1-n1cnc(C)c1 (configuration not stated) | i
CN1CCN(c2nc3c(-c4cccc(F)c4)nnn3c3ccc(Cl)cc23)CC1 | i
COc1cc(Br)c(Nc2nc(-c3c(C)nc4ncccn34)cs2)c(Br)c1 | i
C=C(C)C(=O)OC1CC2(C)OC(=CC2=O)C(=C)CC2OC(=O)C(COC)C12 (configuration not stated) | +
C=C1C(=O)O[C@@H]2C/C(C)=C\C(=O)/C=C(\C)[C@@H](OC(=O)/C(C)=C\C)[C@H](O)[C@@H]12 | i
COCCN(C)Cc1ccc2nc3sc(C(=O)N(C)C4CCCCC4)cn3c2c1 | +
CCCn1c(=O)c2ccc(Cl)cc2n2c(SCC(=O)Nc3ccc(F)cc3)nnc12 | i
CC1(C)CCC(CN2CCN(c3ccc(C(=O)NS(=O)(=O)c4ccc(NCC5CCOCC5)c([N+](=O)[O-])c4)c(Oc4cnc5[nH]ccc5c4)c3)CC2)=C(c2ccc(Cl)cc2)C1 | +
O=C(O)c1cc([N+](=O)[O-])ccc1NCCCc1ccccc1 | i
COc1cccc(Cn2nc3n(Cc4ccccc4)c(=O)c4ccc(C(=O)NC(C)C)cc4n3c2=O)c1 | i
COc1cccc(CNC(=O)c2cc3n(n2)CC(C)(C(=O)NCc2ccc(C)cc2)N(C)C3=O)c1OC (configuration not stated) | i
COc1ccc(CCNC(=O)c2cc3n(n2)CC(C)(C(=O)NC2CCCC2)N(C)C3=O)cc1OC (configuration not stated) | i
O=C(CCn1ccc2cc(S(=O)(=O)N3CCCCC3)ccc21)NCc1ccccc1Cl | i
CCCn1c(=O)c2ccccc2n2c(=O)n(CC(=O)N3CCN(c4ccccc4F)CC3)nc12 | i
COC(=O)c1cc2n(n1)CC(C)(C(=O)NC1CCCCC1)N(Cc1ccc(OC)cc1OC)C2=O (configuration not stated) | i
O=C(O)CNC(=O)CNC(=O)CNC(=O)CSC(=O)c1ccccc1 | i
Cc1ccc(Cn2c(=O)c3ccccc3n3c(CCC(=O)NCCc4ccccc4)nnc23)cc1 | i
COc1ccc(-c2nnn3c2nc(N2CCOCC2)c2ccccc23)cc1 | i
C[C@@H]1O[C@@H](OC[C@H]2O[C@@H](OCCc3ccccc3)[C@H](O)[C@@H](O)[C@@H]2O)[C@H](O)[C@H](O)[C@H]1O | i
SMILES | Methyltransferases
Oc1ccc(Nc2nc(-c3ccc(Cl)cc3)cs2)cc1 | i
CC(=O)NC1(C)CCN(Cc2ccccc2-c2ccccc2Oc2ccccc2)C1 (configuration not stated) | i
Cn1nc(-c2ccc(C(F)(F)F)cc2)nc2c(=O)n(C)c(=O)nc1-2 | +
Cn1c(=O)n(C)c2cc(S(=O)(=O)N3CCN(c4ccc(F)cc4)CC3)ccc21 | i
COc1cc([C@@H]2Oc3c(OC)cc(CCCO)cc3[C@@H]2CO[C@@H]2O[C@H](CO)[C@@H](O)[C@H](O)[C@H]2O)ccc1O | i
c1cc(OCCCN2CCCCC2)ccc1CN1CCCCC1 | +
CC(C)(C)c1ccc(S(=O)(=O)N2CCC(n3c(=O)[nH]c4ccccc43)CC2)cc1 | i
